Sampled rows, rich in hits. Any-hit rate of the full collection: about 1.1%.
IP6K1 inh: IP6K1 kinase inhibition. Q92551. IP6K1 kinase, ADP-Glo luminescence, 2 h; hits give low values. activity change, % (series mostly up to about 58 µM). 140,000 compounds, 0.81% hits. AID 1645851; in the data active = activity change below about -25%
Target sequence (Q92551 whole entry, looked up): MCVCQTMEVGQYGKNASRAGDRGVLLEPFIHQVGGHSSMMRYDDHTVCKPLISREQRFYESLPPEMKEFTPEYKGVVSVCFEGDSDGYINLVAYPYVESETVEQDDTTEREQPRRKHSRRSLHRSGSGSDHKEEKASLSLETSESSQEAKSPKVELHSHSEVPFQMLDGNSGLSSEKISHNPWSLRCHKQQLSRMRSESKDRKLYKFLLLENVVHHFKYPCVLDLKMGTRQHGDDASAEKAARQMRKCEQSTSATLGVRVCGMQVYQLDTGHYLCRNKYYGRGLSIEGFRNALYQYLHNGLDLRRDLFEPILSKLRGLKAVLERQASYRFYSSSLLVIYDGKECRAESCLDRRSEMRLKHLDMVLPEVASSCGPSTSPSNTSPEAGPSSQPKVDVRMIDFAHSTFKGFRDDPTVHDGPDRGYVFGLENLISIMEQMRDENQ
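ADP-Glo luminescence measures ADP made by human IP6K1 during a 2 h RT reaction with ATP/IP6 (mix at 1.3 mM/130 uM); top library doses 57.5 and 19.1 uM final.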
GPT2 inhibitor: blocks human glutamate pyruvate transaminase 2 | Q8TD30 | Recombinant GPT2, coupled pyruvate oxidase/HRP Amplex Red fluorescence | Potency, µM (top dose mostly 57.7 µM), most hits filed as inhibitors | 100,000 compounds, 0.25% hits; note: nearly all actives have a fitted effect of over 60% in size
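Fluorescence read-out: pyruvate from GPT2 turnover coupled to pyruvate oxidase, HRP and Amplex Red (0.2mM ThPP, 0.2U/mL PO and HRP, 50uM Amplex final). Substrates 250uM a-KG, 2mM L-alanine; enzyme 10ng/uL; 30 min RT.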
HEK293 viab: cell viability loss counter-screen; AID 1671193; Potency, µM (doses to about 57.1 µM), hits mostly cytotoxic; 150,000 compounds, 0.12% hits; HEK-293-SNCA-luc viability, GF-AFC fluorescence, 24 h; note: nearly all actives have a fitted effect of over 30% in size
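HEK-293-SNCA-luc cells (1500/well) plated 24 h, then exposed 24 h to a dilution series; GF-AFC added 30 min at 37C, fluorescence 405/540 nm; normalised to medium-only and DMSO wells, Hill fit.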
SNCA expr inh: SNCA gene expression inhibition. AID 1671194. 140,000 compounds, 0.17% hits. HEK-293 SNCA-luciferase knock-in, luminescence, 24 h. Potency, µM (titrated, usually from 57.2 µM), hits mostly inhibitors; note: nearly all actives have a fitted effect of over 45% in size
IP6K1 inh cnf: confirmation of human IP6K1 inhibitors. 1,200 compounds, 13% hits. AID 1645852. shares compounds with IP6K1 inh. recombinant IP6K1 kinase, ADP-Glo luminescence, 2 h. Potency, µM (top dose mostly 49 µM), hits mostly inhibitors; note: nearly all actives have a fitted effect of over 65% in size
Hits are given with their value; n = inactive; u = inconclusive; x = no result given; ! = a repeat was not active; [ ] = another dose, or the depositor's remark. Unless noted, calls come from the whole dose curve; as a rule, active = well fitted curve in the direction sought with a large enough effect; inconclusive = small, poorly fitted or top-dose-only effect, or another doubt; inactive = no such curve, though single readings can be large; an effect the other way counts as inactive or inconclusive.

SMILES	IP6K1 inh	GPT2 inhibitor	HEK293 viab	SNCA expr inh	IP6K1 inh cnf
COc1ccc(CN2CCCCCNC(=O)[C@@H]3CCC[C@@H]32)cc1Cn1ccnc1	n	n	n	n	x
Cn1c(=O)n(C)c2cc(N3CCOCC3)c(NS(=O)(=O)c3ccc(Cl)cc3)cc21	n	x	n	n	x
CC(NC(=O)[C@H](Cc1ccccc1)NC(=O)OCc1ccccc1)C(=O)CF (stereo partly specified)	n	n	n	x	x
Cn1cnnc1SCC(=O)Nc1cc(C(=O)O)cc(C(=O)O)c1	-29.9	x	n	u	n
Cc1[nH]c(/C=C2\C(=O)Nc3ccc(F)cc32)c(C)c1C(=O)NC[C@H](O)CN1CCOCC1	n	n	n	x	n
CCN1CCN(Cc2ccc(NC(=O)c3ccc(C)c(/C=C/c4cnc5[nH]ccc5c4OC)c3)cc2C(F)(F)F)CC1	-39	n	24µM	x	4.6µM
Clc1ccc2c(c1)-n1cc(-c3ccccc3)nc1CO2	-28	x	u	n	u
COc1cccc(NC(=O)c2nnn(Cc3ccc(OC)c(Br)c3)c2N)c1	-26.6	x	n	n	u
COC(=O)N1CC2(Cc3ccccc3N(C(C)=O)C2)C1	-25.0	n	n	n	n
Oc1ccc(C(O)CNCCCCCCNCC(O)c2ccc(O)c(O)c2)cc1O (stereo unspecified)	n	n	n	n	x
O=Nc1c(-c2c(O)[nH]c3cc(Br)ccc23)[nH]c2ccccc12	x	n	25.1µM!	n	3.66µM
NC(=O)Cc1c[nH]c2ncc(-c3ccc(Cl)cc3)cc12	-43.5	n	n	n	u
COC(=O)c1cccnc1-n1c(=O)c2cccnc2n(CC(=O)Nc2c(C)cc(C)cc2C)c1=O	n	x	n	n	x
CC(=O)N1CC2(Cc3ccccc3N(C(C)=O)C2)C1	n	n	n	n	x
CNC(=O)[C@H]1C[C@H](Oc2cccnc2)CN1S(=O)(=O)c1ccccc1	n	n	n	n	x
COc1cc(C2CC(=O)Oc3c2c(=O)[nH]c2ccccc32)cc(OC)c1OC (stereo unspecified)	n	x	n	n	x
COCCN1CCCCCC(O)c2cc(C(=O)NCCCc3ccccc3)ccc21 (stereo unspecified)	n	n	n	n	x
Cc1ncc(NC(=O)c2ccc(CN3CCN(C)CC3)c(C(F)(F)F)c2)cc1Nc1nccc(-c2cccnc2)n1	n	n	n	x	x
O=c1cc(-c2ccc(O)c(O)c2)oc2cc(O)cc(O)c12	x	n	n	n	x
CC(=O)Nc1cccc(-c2nc(-c3c(C)noc3C)cc3cc(C)oc23)c1	-28	u	n	n	n
COc1ccccc1-n1c(=O)c(C(=O)N2CCN(C(=O)C(C)(C)C)CC2)nc2cccnc21	n	n	n	n	x
Cc1ccc(Nc2ccnc(N3CCC(NC(=O)C4CC4)CC3)n2)cc1	n	n	n	u	x
O=C(NCc1nc(-c2cccc(F)c2)c(-c2ccccn2)[nH]1)[C@@H]1C[C@@H](O)CN1	-30	n	n	n	n
Cc1cc(=O)[nH]c2nnc(SCC(=O)NC(C)(C)C)n12	n	x	n	n	x
Cc1ccccc1NC(=O)c1c(C)oc2ccc(O)c(CN3CCCCCC3)c12	-26	x	n	n	n
SMILES	IP6K1 inh	GPT2 inhibitor	HEK293 viab	SNCA expr inh	IP6K1 inh cnf
Cn1c(=O)c(=O)n(C)c2cc(N3CCOCC3)c(NS(=O)(=O)c3ccc(Cl)cc3)cc21	-32	x	n	n	n
NC[C@H](O)c1ccc(O)c(O)c1	-70	10µM!	n	n	n
Cc1cnn(C2(C(=O)O)CCN(C(=O)c3cc(C)nc(C)n3)CC2)c1	n	n	n	n	x
Cc1[nH]c(C=C2C(=O)Nc3ccc(S(=O)(=O)N(C)c4cccc(Cl)c4)cc32)c(C)c1C(=O)N1CCN(C)CC1	x	n	u	n	x
Cc1ccc(C)c(N2CCN(S(=O)(=O)c3csc(C(N)=O)c3)CC2)c1	-30.1	x	n	n	u
NC(=O)N/N=C/c1ccc([N+](=O)[O-])o1	-50.0!	31.6µM!	n	n	n
CN(Cc1nc(-c2ccncc2)no1)C1CCC2(CCNCC2)CC1	-41	u	n	n	n
Cc1ccc(C)c(N2CCN(S(=O)(=O)c3cnc(N)nc3)CC2)c1	n	x	n	n	x
Cc1ccc(NC(=O)c2ccc(CN3CC[C@H](N(C)C)C3)c(C(F)(F)F)c2)cc1Nc1nccc(-c2cncnc2)n1	n	n	n	x	x
COc1cc(NC(=O)CSc2nccn2C)cc(OC)c1OC	n	x	n	n	x
CCN(CC)CCNC(=O)c1c(C)[nH]c(/C=C2\C(=O)Nc3ccc(Cl)cc32)c1C	x	x	x	x	n
Nc1nc(Nc2ccc(S(N)(=O)=O)cc2)nn1C(=O)c1c(F)cccc1F	-35.2	n	u	u	u
Cc1ccc(C)c(Cn2cc(S(=O)(=O)c3ccc(Cl)cc3)c(=O)c3cc(F)ccc32)c1	-25.0	x	n	n	n
CCOC(=O)c1c(NC(C)=O)c2c3c(sc2n1Cc1nc(-c2cccc(Cl)c2)oc1C)CCCC3	n	x	n	n	x
Cc1ccc(NC(=O)c2oc3c(c2C)-c2[nH]ncc2CC3)c(Cl)c1	-45.1	x	n	n	n
CC[C@H](CC#N)OC(=O)N[C@@H](C)c1cccc(NC(=O)Nc2ccc(-c3cnco3)c(OC)c2)c1	-38.8	n	u	u	u
NC(=O)Cc1c[nH]c2ncc(-c3ccc4c(c3)OCO4)cc12	-47.0	n	n	n	14.9µM
Cc1ccc(-n2c(C)cc(/C=C(\C#N)C(=O)Nc3ccc(C)c(C)c3)c2C)cc1	n	x	n	n	x
O=C(CCC1CCN(c2cc(NC3CC3)ncn2)CC1)NCc1ccc(F)cc1	n	n	n	u	x
CC(=O)Nc1ccc(NC(=O)c2csnn2)cc1	n	x	n	u	x
Cc1ccccc1CNC(=O)c1cnc2sc(N3CCOCC3)nn2c1=O	-99.7	x	n	n	n
NC(=O)Cc1c[nH]c2ncc(-c3ccc(F)c(Cl)c3)cc12	-36.3	n	n	n	u
O=C(C1CCCN([S+](=O)([O-])c2cccs2)C1)N1CCCC(c2nc3ncccc3[nH]2)C1 (stereo unspecified)	n	n	n	n	x
Cc1cccc(Cc2c(C)nc3nc(SCC(=O)NCc4ccc(F)cc4)nn3c2C)c1	-36.9	x	n	n	u
Cc1cccc(CN2CCNc3cc(-c4ccnc(C)c4)ncc3C2)c1	-29	n	u	n	n
SMILES	IP6K1 inh	GPT2 inhibitor	HEK293 viab	SNCA expr inh	IP6K1 inh cnf
O=[S+]1([O-])NCC2(CCN(Cc3c(F)cccc3F)C2)Oc2ccncc21 (stereo unspecified)	n	n	n	n	x
CCc1nc2nc(C)c(NS(=O)(=O)c3ccc(F)c(C)c3)c(=O)n2[nH]1	-27.9	x	n	n	n
COc1ccccc1CCNC(=O)CCc1c(C)c2cc3c(C)c(C)oc3cc2oc1=O	-25.5	x	n	n	n
CCOC(=O)c1c(NC(C)=O)c2c3c(sc2n1Cc1nc(-c2ccccc2Cl)oc1C)CCCC3	-30.4	x	n	u	n
O=C1CC(c2ccc(F)cc2)c2c(c3ccccc3[nH]c2=O)O1 (stereo unspecified)	-28	x	n	n	n
CCOC(=O)C1CCN(C(=O)c2cc(-c3ccccc3OC)c3nncn3n2)CC1	n	n	n	n	x
Cc1cc(C)cc(NC(=O)CSc2nc3c(cnn3-c3ccc(F)cc3)c(=O)[nH]2)c1	n	x	n	n	x
Cc1ccc(NC(=O)/C(C#N)=C/c2cc(C)n(-c3ccc(Br)cc3)c2C)cc1C	-29	x	u	u	n

Screens deposited in PubChem BioAssay by National Center for Advancing Translational Sciences (NCATS).
